Holding throughout (conditions): compound concentration in added solution (µM; 5 µl added to 20 µl cells): 10; 18 h
The test system of assay [1] is A431. Briefly: LBPA endosome anti-LBPA integrated intensity (sum per cell), Z-score; higher = more LBPA staining. An outline of the steps:
(§1)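 Four 20× images per well were taken of HeLa MZ or A431 cells that had been seeded at 3,500 per well in 20 µl onto 5 µl of 10 µM compound solution in duplicate 384-well imaging plates. Before imaging, cells were incubated 18 h, fixed in 4% PFA and stained with 6C4 anti-LBPA antibody, filipin, propidium iodide and CellTracker green. Values are Z-scores normalised in AcuityXpress from MetaXpress-derived per-cell integrated LBPA or filipin intensity, either whole-cell or within LBPA endosomes.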

The subject of assay [2] is HeLa MZ. The assay is described as above. The procedure, abridged: as §1
Assay [3] has as its system A431. Description: whole-cell filipin (free cholesterol) integrated intensity, Z-score; higher = more cholesterol staining. An outline of the steps: as §1
Assay [4] relates to HeLa MZ. Described as above. An outline of the steps: as §1
The test system of assay [5] is A431. Description: filipin (cholesterol) integrated intensity within LBPA endosomes, Z-score; higher = more cholesterol in LBPA endosomes. An outline of the steps: as §1
The subject of assay [6] is HeLa MZ. Described as above. An outline of the steps:
as §1

We go through twelve compounds from the supplement of paper PMC6607015.

Where a name gives a salt, the structure may show the parent alone.

Take `CC(=O)O[C@]1(C(C)=O)CC[C@H]2[C@@H]3C=C(Cl)C4=CC(=O)CC[C@]4(C)[C@H]3CC[C@@]21C` [Chlormadinone acetate]: the “LBPA endosome anti-LBPA integrated intensity (z-score)” value turned out to be 0.021 in the assay on A431 [1] and 2.23 in the assay on HeLa MZ [2]. Moreover, the “whole-cell filipin (z-score)” value in the assay with A431 [3] came to 0.739; with HeLa MZ [4], 1.32. The “filipin (z-score)” value in the assay with A431 [5] was determined as 0.102; in the assay on HeLa MZ [6] it was 0.534.
`CCN1CCN(C(=O)N[C@@H](C(=O)N[C@@H]2C(=O)N3C(C(=O)O)=C(CSc4nnnn4C)CS[C@H]23)c2ccc(O)cc2)C(=O)C1=O` [Cefoperazone dihydrate]: the figures for the “LBPA endosome anti-LBPA integrated intensity (z-score)” value with A431 [1] and in the assay on HeLa MZ [2] were -0.512 and -0.941, respectively. For the same compound, the “whole-cell filipin (z-score)” value in the assay with A431 [3] was -0.712; in the assay with HeLa MZ [4] it was -0.226. Further, the “filipin (z-score)” value in the assay with A431 [5] was -0.522; with HeLa MZ [6], -0.518.
As for `CCOc1cc(CC(=O)N[C@@H](CC(C)C)c2ccccc2N2CCCCC2)ccc1C(=O)O` [Repaglinide], the “LBPA endosome anti-LBPA integrated intensity (z-score)” value with A431 [1] is -0.598; with HeLa MZ [2], -1.05. The “whole-cell filipin (z-score)” value in the assay with A431 [3] is 0.149; in the assay with HeLa MZ [4], 0.153. For the same compound, the figures for the “filipin (z-score)” value with A431 [5] and in the assay on HeLa MZ [6] were -0.42 and -0.591, respectively.
On to `CC(Cc1cccc(C(F)(F)F)c1)NCCOC(=O)c1ccccc1` (configuration not stated) [Benfluorex hydrochloride], for which the “LBPA endosome anti-LBPA integrated intensity (z-score)” value with A431 [1] was -0.077; in the assay on HeLa MZ [2], -0.59. The “whole-cell filipin (z-score)” value in the assay on A431 [3] was -0.118; with HeLa MZ [4], 0.0685. Moreover, the “filipin (z-score)” value with A431 [5] is -0.352; in the assay on HeLa MZ [6], -0.573.
On to `CC(O)(P(=O)(O)O)P(=O)(O)O` [Etidronic acid, disodium salt], for which the “LBPA endosome anti-LBPA integrated intensity (z-score)” value with A431 [1] was -0.428; in the assay with HeLa MZ [2], -0.376. In addition, the “whole-cell filipin (z-score)” value was -0.14 in the assay on A431 [3] and -0.368 in the assay on HeLa MZ [4]. For the same compound, the “filipin (z-score)” value is -0.461 in the assay on A431 [5] and -0.4 in the assay on HeLa MZ [6].
As for `COC(=O)C1=C(C)NC(C)=C(C(=O)OCCN(C)Cc2ccccc2)C1c1cccc([N+](=O)[O-])c1` (configuration not stated) [Nicardipine hydrochloride], the “LBPA endosome anti-LBPA integrated intensity (z-score)” value in the assay with A431 [1] worked out at 1.9; in the assay with HeLa MZ [2], 0.904. The “whole-cell filipin (z-score)” value in the assay with A431 [3] was 1.24; with HeLa MZ [4], -0.142. Besides, the “filipin (z-score)” value in the assay with A431 [5] worked out at 1.79; with HeLa MZ [6] it was 0.881.
For `CC1(C)S[C@@H]2[C@H](NC(=O)[C@H](NC(=O)N3CCNC3=O)c3ccccc3)C(=O)N2[C@H]1C(=O)O` [Azlocillin sodium salt], the “LBPA endosome anti-LBPA integrated intensity (z-score)” value in the assay with A431 [1] was -0.496; in the assay with HeLa MZ [2], -0.655. Also, the “whole-cell filipin (z-score)” value in the assay on A431 [3] was -0.388; in the assay with HeLa MZ [4], -0.517. For the same compound, the “filipin (z-score)” value with A431 [5] is -0.464; with HeLa MZ [6] it was -0.493.
In the case of `NC[C@H]1O[C@H](O[C@H]2[C@H](O[C@@H]3O[C@H](CO)[C@@H](O)[C@H]3O)[C@@H](O)[C@H](N)C[C@@H]2N)[C@H](N)[C@@H](O)[C@@H]1O` [Ribostamycin sulfate salt], the results for the “LBPA endosome anti-LBPA integrated intensity (z-score)” value in the assay with A431 [1] and in the assay on HeLa MZ [2] were -0.548 and 1.92, respectively. Moreover, the “whole-cell filipin (z-score)” value is -0.165 in the assay with A431 [3] and 2.24 in the assay with HeLa MZ [4]. In addition, the “filipin (z-score)” value is -0.516 in the assay with A431 [5] and -0.59 in the assay on HeLa MZ [6].
`OCCN1CCN(CCCN2c3ccccc3C=Cc3ccccc32)CC1` [Opipramol dihydrochloride]: the figures for the “LBPA endosome anti-LBPA integrated intensity (z-score)” value with A431 [1] and with HeLa MZ [2] were 0.228 and 1.81, respectively. Also, the “whole-cell filipin (z-score)” value was 0.629 in the assay with A431 [3] and -0.0646 in the assay on HeLa MZ [4]. The “filipin (z-score)” value with A431 [5] was 0.712; with HeLa MZ [6], 1.15.
With `CCCN(CCC)CCc1cccc2c1CC(=O)N2` [Ropinirole HCl], the “LBPA endosome anti-LBPA integrated intensity (z-score)” value is -0.0677 with A431 [1] and 0.764 with HeLa MZ [2]. In addition, the “whole-cell filipin (z-score)” value in the assay on A431 [3] was -0.368; in the assay on HeLa MZ [4], 0.26. Further, the “filipin (z-score)” value in the assay on A431 [5] was -0.342; in the assay on HeLa MZ [6], 0.248.
On to `Cc1ccc(S(=O)(=O)NC(=O)NN2CCCCCC2)cc1` [Tolazamide], for which the “LBPA endosome anti-LBPA integrated intensity (z-score)” value with A431 [1] was -0.639; in the assay on HeLa MZ [2], -1.11. Also, the “whole-cell filipin (z-score)” value was -0.852 with A431 [3] and -0.547 in the assay with HeLa MZ [4]. The figures for the “filipin (z-score)” value in the assay on A431 [5] and with HeLa MZ [6] were -0.571 and -0.672, respectively.
On to `CCCOc1ccc(C(=O)OCCN(CC)CC)cc1N` [Proparacaine hydrochloride], for which the entries for the “LBPA endosome anti-LBPA integrated intensity (z-score)” value in the assay with A431 [1] and in the assay on HeLa MZ [2] were -0.432 and 0.26, respectively. For the same compound, the “whole-cell filipin (z-score)” value was -0.369 in the assay with A431 [3] and -0.271 with HeLa MZ [4]. Moreover, the “filipin (z-score)” value in the assay with A431 [5] is -0.454; in the assay with HeLa MZ [6], -0.0385.
